# Screens as filed in PubChem.
# GRK2 aptamer HTS: inhibitors of human GRK2 displacing RNA aptamer; P25098; bead flow cytometry, FAM-aptamer displacement from GRK2; inhibition of aptamer binding, % at 10 µM; actives 0.59% (n = 330,000); AID 488847;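 active = inhibition of aptamer binding above 40%, roughly 3 SD of noise, on plates passing a quality check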;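 note: median bead fluorescence of bound FAM aptamer so fluorescent compounds give negative values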
# DSG3 Ab inh: human desmoglein-3 autoantibody binding inhibition; P32926; DSG3-coupled beads, scFv-anti-DSG3-GFP binding, flow cytometry; hits give low values; actives 0.48% (n = 310,000); binding (percent of control), % at 10 µM;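 active = binding more than 3 SD below its plate's average and above zero; inconclusive = below that plate limit but binding exactly zero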;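 note: hits lower antibody fragment binding to DSG3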
# PREPL inhibitor: inhibitors of human prolyl oligopeptidase-like enzyme PREPL. Q4J6C6. recombinant PREPL, fluorescence polarization activity-based probe. inhibition, % at 5.96 µM. actives 0.68% (n = 320,000). AID 2751; in the data active = inhibition above about 43%;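 note: 0% = enzyme with DMSO and 100% = wells lacking enzyme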
# VLA-4 inh: inhibition in a human VLA-4 binding assay; AID 2557; VLA-4 expressing cells, ligand binding flow cytometry; actives 0.2% (n = 330,000); inhibition, % (about 7 µM as worked out from the volumes in the protocol); P13612; in the data active = inhibition above about 50%
# JMJD2C inh: human JMJD2C demethylase inhibition | AID 2099 | GST-JMJD2C(1-420) H3K9me3 demethylation, DELFIA europium | actives 0.069% (n = 330,000) | Q9H3R0 | inhibition, % at 2.35 µM;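 active = more than half of a compound's replicate wells show inhibition beyond 50%, single wells judged on their own value; inconclusive = some, but no more than half, of replicates pass 50% inhibition; inactive = no replicate passes 50% inhibition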;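 note: signal counts dimethyl H3K9 product captured on neutravidin plate; 0% = median of DMSO wells and 100% = 0.3 times that DMSO median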
# Target sequence (Q9H3R0 1-420 limits assumed): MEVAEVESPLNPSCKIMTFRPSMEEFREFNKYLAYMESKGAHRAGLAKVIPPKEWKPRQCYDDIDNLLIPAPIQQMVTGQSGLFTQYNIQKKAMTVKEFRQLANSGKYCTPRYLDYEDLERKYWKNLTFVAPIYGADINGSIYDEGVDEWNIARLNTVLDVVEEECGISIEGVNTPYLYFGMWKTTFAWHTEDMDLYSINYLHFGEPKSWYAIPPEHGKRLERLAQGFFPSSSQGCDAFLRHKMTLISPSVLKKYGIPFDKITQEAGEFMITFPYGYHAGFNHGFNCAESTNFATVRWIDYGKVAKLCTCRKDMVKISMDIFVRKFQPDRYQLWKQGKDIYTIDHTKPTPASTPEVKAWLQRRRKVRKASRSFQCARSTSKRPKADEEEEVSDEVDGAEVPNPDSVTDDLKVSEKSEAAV
# VLA-4 allo CP: confirmation of allosteric modulators of human VLA-4 integrin. inhibition, % at 6.7 µM. U937 cells, HUTS-21 LIBS mAb binding, flow cytometry; LDV ligand present at threefold Kd. shares compounds with VLA-4 inh. actives 2% (n = 1,300); in the data active = inhibition above about 40%;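 note: 0% = ligand without compound and 100% = no ligand background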
# * hit, by the source's call; i = inactive; ? = inconclusive; . = no result shown. This is a sample that favours compounds with a hit; in the whole collection about 1.6% have one here.
SMILES,GRK2 aptamer HTS,DSG3 Ab inh,PREPL inhibitor,VLA-4 inh,JMJD2C inh,VLA-4 allo CP
CC(C)(C)c1ccc(NC(=O)c2ccc3c(c2)S(=O)(=O)c2ccccc2C3=O)cc1,0,101,-7,-5,10,.
CC(C)(C)c1ccc(/C=C2\CCn3c2nc2cc(C(=O)O)ccc2c3=O)cc1,0,111,3,-7,-17,.
Cn1c(Cn2nnc3ccccc32)nnc1SCC(=O)N1CCc2ccccc21,6,105,3,1,-16,.
O=C(c1ccccc1)N1CCN(C(=O)c2ccc([N+](=O)[O-])cc2)CC1,4,113,3,42,3,-2
CCCOc1ccc(/C=C/C(=O)NCc2ccccc2)cc1,2,96,3,10,-1,.
COC(=O)c1ccccc1S(=O)(=O)NNC(=O)c1nn(C)c(=O)c2ccccc12,0,120,6,-12,-2,.
COC(=O)c1cccc(C(=O)N2CCCC(Nc3ccc(C)c(C)c3)C2)c1 (stereo not drawn),1,101,29,9,0,.
N#C/C(=C\c1cccc([N+](=O)[O-])c1)c1nnc2n1CCCCC2,100*,.,2,12,6,.
COc1ccc(S(=O)(=O)N2CCOCC2)cc1NC(=O)c1cccc(-n2cccc2)c1,9,91,15,1,3,.
CC(=O)Oc1ccc(-c2cccc(C(=O)O)c2)cc1,1,107,3,5,2,.
CCCc1ccc(OCCNC(=O)CC)cc1,0,103,7,51*,-6,0
COc1cccc2[nH]c3c(=O)n(CCCN4CCOCC4)cnc3c12,0,89,-3,-1,-2,10
CCOC(=O)C1CCN(C(=O)Nc2ccc(Cl)cc2Cl)CC1,0,100,3,5,-5,.
CC1CCCC(C)N1CCCNC(=O)c1ccc2nc(N3CCOCC3)sc2c1 (stereo not drawn),0,117,-3,3,8,2
C[C@]12C=CC(=O)C=C1CC[C@@H]1[C@@H]2[C@@H](O)C[C@@]2(C)[C@H]1CC[C@]2(O)C(=O)CO,0,102,1,59*,-11,2
O=C(NCCN1C(=O)S/C(=C\c2cccs2)C1=O)c1ccco1,0,118,-5,-1,-20,.
COc1ccc(N2C(=O)CC(N3CCCCC3)C2=O)cc1 (stereo not drawn),3,99,4,0,2,-3
CO/N=C/C(=N\Nc1ccc(OC)cc1)C(=O)c1ccc(OC)cc1,0,95,-2,91*,6,-1
CC12CCC(=O)C=C1CCC1C2C(O)CC2(C)C1CCC2(O)C(=O)CO (stereo not drawn),1,85,0,6,3,-184
COCC1CCN(C(=O)c2cc(COc3ccc(-n4cncn4)cc3)on2)C1 (stereo not drawn),2,101,-1,3,-2,.
O=[N+]([O-])c1cc2c(cc1C=Nc1ccccc1)OCO2,1,105,2,50*,9,-2
CC1CCC(NC(=O)c2nn(C)c3c2CSc2ccccc2-3)CC1 (stereo not drawn),3,.,-2,6,-3,.
COc1ccc(CCNC(=O)Cn2c(=O)oc3ccccc32)cc1OC,4,101,-4,0,4,-12
COc1ccc(S(=O)(=O)n2cccc2)cc1,0,104,10,10,5,.
COc1ccc(C2C3=C(CC(C)(C)CC3=O)Oc3ncn(CCCn4ccnc4)c(=N)c32)cc1 (stereo not drawn),0,108,9,90*,9,8
SMILES,GRK2 aptamer HTS,DSG3 Ab inh,PREPL inhibitor,VLA-4 inh,JMJD2C inh,VLA-4 allo CP
COc1cccc(NC(=O)CN(C)CC(=O)Nc2ccc(Cl)cc2[N+](=O)[O-])c1,1,116,-3,-11,19,.
CCCC(C)c1nnc(NC(=O)CN2C(=O)c3ccccc3C2=O)s1 (stereo not drawn),2,102,4,4,-8,.
COc1cc2sc(-c3ccccc3OC)c(-c3ccc(OCCN4CCCCC4)cc3)c2cc1OC,0,117,26,26,-9,4
Cc1ccc(S(=O)(=O)c2ccc(Cl)cc2)cc1S(=O)(=O)N(C)CC(=O)O,1,107,3,48,-4,-3
N=c1c(C(=O)NCc2ccc(F)cc2)cc2c(=O)n3ccccc3nc2n1CC1CCCO1 (stereo not drawn),0,115,17,89*,0,4
O=P(C(=S)Nc1ccccc1Cl)(c1ccccc1)c1ccccc1,.,101,.,.,.,.
CCOc1ccc(NC(=O)Cn2c(=O)oc3cc(Cl)ccc32)cc1,1,87,6,0,4,5
COC(=O)C(C)Oc1ccc(Oc2nc(Cl)ccc2Cl)cc1 (stereo not drawn),1,105,1,52*,-18,-8
CCOC(=O)/C=C1\SCC(=O)N1CC(=O)NCCc1ccc(F)cc1,0,98,7,-4,2,.
COc1ccccc1NC(=S)N1CCN(c2ccccn2)CC1,0,107,8,-15,6,.
CCOC(=O)CSc1ccc2nnc(-c3cccnc3)n2n1,0,101,22,-24,0,9
CCOC(=O)C1(S(=O)(=O)c2ccccc2)CCN(Cc2ccc(Cl)cc2)CC1,2,96,-10,74*,0,-1
CC(=O)Nc1ccc(S(=O)(=O)NCC(=O)NC(C)c2ccc(S(N)(=O)=O)cc2)cc1 (stereo not drawn),1,101,-12,-3,43,1
COc1ccc(NC(=S)N2CCCC(c3nc4ccc(C)cc4[nH]3)C2)c(OC)c1 (stereo not drawn),0,97,-11,54*,0,15
COc1ccc(C(=O)/C=C/C(=O)N(CC(=O)NC2CCCCC2)Cc2cccs2)c(O)c1,0,106,6,63*,.,28
O=C(NCC(=O)N1CCC(Cc2ccccc2)CC1)c1ccc(Cl)cc1,2,112,-15,2,2,.
COc1cccc(CNS(=O)(=O)c2ccccc2Br)c1OC,.,93,.,.,.,.
O=C(Nc1cc(C(F)(F)F)ccc1-n1cncn1)c1ccc([N+](=O)[O-])o1,1,101,-2,-1,3,.
CCc1ccc(OCc2nnc(SCC(=O)Nc3cccc(C(=O)N4CCOCC4)c3)o2)cc1,2,101,8,43,6,5
CN(C)CCNC(=O)Cn1c(=O)c2cccn2c2ccc(F)cc21,0,103,.,4,-5,.
CN(C)/C(=C\C(=O)c1ccccc1)C(=O)c1ccccc1,.,85,.,.,.,-8
